# For part of these data: Entries with a potency or affinity are not part of this list.
# What was measured:
# [1] = target: T1, Methionyl-tRNA synthetase, putative (Leishmania donovani (strain BPK282A1)) (UniProt E9BF75); assay: Leishmania donovani Methionine tRNA synthetase (LdMetRS):v7. Dose response assay; format: functional; set-up: conc 80 nM, time 150 minutes
# T1 sequence (whole entry): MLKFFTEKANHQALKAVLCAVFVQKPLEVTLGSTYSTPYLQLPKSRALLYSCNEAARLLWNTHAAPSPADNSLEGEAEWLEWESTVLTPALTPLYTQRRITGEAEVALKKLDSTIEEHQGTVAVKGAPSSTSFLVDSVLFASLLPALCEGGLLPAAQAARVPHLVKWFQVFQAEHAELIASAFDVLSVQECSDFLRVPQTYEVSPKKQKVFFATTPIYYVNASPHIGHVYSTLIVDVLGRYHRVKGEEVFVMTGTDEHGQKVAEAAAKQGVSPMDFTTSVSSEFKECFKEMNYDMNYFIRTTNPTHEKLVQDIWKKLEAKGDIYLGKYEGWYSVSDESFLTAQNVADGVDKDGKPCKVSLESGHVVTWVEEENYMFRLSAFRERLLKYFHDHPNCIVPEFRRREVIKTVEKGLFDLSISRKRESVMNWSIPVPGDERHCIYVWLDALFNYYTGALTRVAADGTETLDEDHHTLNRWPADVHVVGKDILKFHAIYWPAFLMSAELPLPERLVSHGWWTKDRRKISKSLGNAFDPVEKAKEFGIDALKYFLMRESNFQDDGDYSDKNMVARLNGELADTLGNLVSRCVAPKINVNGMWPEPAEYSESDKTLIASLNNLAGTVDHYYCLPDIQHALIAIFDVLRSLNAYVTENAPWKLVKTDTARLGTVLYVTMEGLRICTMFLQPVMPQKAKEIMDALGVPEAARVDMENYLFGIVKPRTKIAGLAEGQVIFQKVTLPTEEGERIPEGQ
# [2] = target: Protein translocase subunit SecA (Escherichia coli (strain K12)) (UniProt P10408); assay: Assay to Identify E. coli SecA ATPase Inhibitors; format: functional; set-up: scale not given: direction of the effect not stated beside the values; details: 30 µM
# Sequence of Protein translocase subunit SecA (Escherichia coli (strain K12)) (P10408 whole entry): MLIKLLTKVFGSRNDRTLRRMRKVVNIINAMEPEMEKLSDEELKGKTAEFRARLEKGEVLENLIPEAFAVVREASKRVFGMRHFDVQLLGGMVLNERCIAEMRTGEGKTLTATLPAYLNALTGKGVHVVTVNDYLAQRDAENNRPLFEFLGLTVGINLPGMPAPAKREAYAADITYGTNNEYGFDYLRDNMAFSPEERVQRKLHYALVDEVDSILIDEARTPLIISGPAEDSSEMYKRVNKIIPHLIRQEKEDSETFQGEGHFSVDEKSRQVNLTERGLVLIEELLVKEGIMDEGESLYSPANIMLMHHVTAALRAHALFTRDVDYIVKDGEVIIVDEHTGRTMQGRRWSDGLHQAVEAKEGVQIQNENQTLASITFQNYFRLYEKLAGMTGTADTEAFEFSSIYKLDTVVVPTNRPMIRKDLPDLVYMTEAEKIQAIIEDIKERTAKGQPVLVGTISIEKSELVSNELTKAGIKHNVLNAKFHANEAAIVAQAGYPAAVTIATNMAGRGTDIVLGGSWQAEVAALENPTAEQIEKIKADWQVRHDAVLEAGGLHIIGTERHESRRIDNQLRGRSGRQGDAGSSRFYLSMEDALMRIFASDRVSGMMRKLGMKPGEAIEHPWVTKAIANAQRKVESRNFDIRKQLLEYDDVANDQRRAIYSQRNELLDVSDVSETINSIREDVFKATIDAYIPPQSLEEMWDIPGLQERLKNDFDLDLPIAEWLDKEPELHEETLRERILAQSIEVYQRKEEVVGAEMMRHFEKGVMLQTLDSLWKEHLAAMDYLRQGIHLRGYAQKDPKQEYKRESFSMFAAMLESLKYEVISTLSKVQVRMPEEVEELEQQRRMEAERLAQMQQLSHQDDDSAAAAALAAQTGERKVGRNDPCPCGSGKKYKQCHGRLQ
# [3] = target: T2, Ubiquitin-activating enzyme e1, putative (Leishmania donovani (strain BPK282A1)) (UniProt E9BSI1); assay: Leishmania donovani Ubiquitin Activating Enzyme (LdE1); format: functional; set-up: scale not given: direction of the effect not stated beside the values; details: 30 µM
# T2 sequence (whole entry): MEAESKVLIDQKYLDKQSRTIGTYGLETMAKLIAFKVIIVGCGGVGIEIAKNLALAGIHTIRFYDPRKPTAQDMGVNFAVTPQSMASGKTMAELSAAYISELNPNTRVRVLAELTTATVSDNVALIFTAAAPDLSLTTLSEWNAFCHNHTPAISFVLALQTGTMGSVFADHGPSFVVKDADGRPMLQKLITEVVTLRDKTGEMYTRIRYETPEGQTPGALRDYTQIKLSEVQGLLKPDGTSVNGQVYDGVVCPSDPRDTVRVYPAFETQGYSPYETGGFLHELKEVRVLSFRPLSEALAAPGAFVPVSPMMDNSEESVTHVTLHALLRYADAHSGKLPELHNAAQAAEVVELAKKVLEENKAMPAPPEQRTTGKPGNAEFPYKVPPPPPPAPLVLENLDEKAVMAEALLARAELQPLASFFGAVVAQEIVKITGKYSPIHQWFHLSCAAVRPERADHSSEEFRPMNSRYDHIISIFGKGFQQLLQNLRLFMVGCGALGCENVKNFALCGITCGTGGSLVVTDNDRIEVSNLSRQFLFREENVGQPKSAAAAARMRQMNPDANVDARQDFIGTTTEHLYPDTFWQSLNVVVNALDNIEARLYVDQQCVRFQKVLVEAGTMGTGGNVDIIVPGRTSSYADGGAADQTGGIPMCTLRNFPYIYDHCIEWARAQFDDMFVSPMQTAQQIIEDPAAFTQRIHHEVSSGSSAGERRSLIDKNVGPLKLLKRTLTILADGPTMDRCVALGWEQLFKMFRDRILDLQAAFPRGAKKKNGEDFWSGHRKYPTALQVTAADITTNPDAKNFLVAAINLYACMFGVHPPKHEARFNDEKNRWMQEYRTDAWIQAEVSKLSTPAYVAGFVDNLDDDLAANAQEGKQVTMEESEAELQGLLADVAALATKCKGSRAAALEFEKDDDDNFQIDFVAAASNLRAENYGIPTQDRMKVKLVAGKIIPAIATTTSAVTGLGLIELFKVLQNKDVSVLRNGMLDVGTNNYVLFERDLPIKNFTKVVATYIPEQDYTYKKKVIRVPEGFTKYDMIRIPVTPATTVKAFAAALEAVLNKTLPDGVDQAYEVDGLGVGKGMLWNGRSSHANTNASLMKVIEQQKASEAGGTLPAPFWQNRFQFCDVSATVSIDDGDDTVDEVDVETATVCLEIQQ
# [4] = target: AMP-activated protein kinase, AMPK (Homo sapiens) (UniProt P54646+O43741+P54619+Q9UGJ0+Q9Y478+Q13131+Q9UGI9); assay: AMP-dependent Kinase enzyme assay. An in vitro enzyme assay that detects ADP turnover that is directly proportional to AMPK activity. This uses naive AMPK that is activated during the assay with MK-8722; format: functional; set-up: scale not given: direction of the effect not stated beside the values; details: 30 µM
# [5] = target: Sialic acid-binding Ig-like lectin 9 (Homo sapiens) (UniProt Q9Y336); assay: Hs-Siglec9 ALPHAscreen SOP 20170721; set-up: scale not given: direction of the effect not stated beside the values; details: 10 µM
# Sequence of Sialic acid-binding Ig-like lectin 9 (Homo sapiens) (Q9Y336 whole entry): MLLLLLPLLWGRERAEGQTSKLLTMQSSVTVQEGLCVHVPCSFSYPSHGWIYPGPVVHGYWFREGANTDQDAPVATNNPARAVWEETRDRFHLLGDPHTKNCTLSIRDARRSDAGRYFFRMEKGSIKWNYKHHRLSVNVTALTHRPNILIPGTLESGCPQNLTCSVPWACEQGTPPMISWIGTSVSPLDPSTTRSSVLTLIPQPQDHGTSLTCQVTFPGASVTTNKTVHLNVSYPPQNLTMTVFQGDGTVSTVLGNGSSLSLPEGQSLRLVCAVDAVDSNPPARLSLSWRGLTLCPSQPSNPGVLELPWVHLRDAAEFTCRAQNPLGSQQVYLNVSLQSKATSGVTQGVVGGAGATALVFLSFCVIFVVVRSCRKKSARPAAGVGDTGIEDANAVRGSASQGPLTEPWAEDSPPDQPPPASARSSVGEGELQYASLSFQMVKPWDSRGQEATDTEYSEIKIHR
# Trypanosoma cruzi = assay: Trypanosoma cruzi phosphomannomutase and mannose-1-phosphate guanylyltransferase assay; format: functional; set-up: scale not given: direction of the effect not stated beside the values; details: 10 µM
# [6] = target: T3, Arginase-2, mitochondrial (Homo sapiens) (UniProt P78540); assay: in vitro enzyme assay to detect the production of urea directly proportional to the activity of Arginase II; format: functional; set-up: scale not given: in the data most compounds retested in dose-response had high values; details: 33.3 µM
# T3 sequence (whole entry): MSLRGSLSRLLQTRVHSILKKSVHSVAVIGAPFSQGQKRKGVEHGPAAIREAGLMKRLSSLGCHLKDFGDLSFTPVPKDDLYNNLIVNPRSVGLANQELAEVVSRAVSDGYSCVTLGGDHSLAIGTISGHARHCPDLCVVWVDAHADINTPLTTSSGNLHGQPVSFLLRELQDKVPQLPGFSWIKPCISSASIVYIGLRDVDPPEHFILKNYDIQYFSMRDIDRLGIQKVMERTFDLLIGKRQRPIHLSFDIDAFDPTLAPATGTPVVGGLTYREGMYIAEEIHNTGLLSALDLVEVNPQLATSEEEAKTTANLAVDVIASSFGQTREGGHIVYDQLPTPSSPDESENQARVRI
# [7] = target: T4, Proteasome subunit beta (Trypanosoma cruzi) (UniProt O96673); assay: Trypanosoma cruzi proteasome chymotrypsin-like activity (TcProtChymo) assay.; format: functional; set-up: scale not given: in the data most compounds retested in dose-response had high values; details: 9.37 µM
# T4 sequence (whole entry): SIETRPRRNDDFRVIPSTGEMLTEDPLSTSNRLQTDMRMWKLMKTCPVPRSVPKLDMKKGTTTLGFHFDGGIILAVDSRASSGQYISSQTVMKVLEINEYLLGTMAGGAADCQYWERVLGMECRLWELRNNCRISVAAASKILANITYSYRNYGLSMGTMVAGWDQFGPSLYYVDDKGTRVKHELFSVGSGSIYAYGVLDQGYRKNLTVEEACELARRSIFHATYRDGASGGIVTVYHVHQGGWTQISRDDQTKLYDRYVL
# Homo sapiens = organism: Homo sapiens; assay: To identify inhibition of the IFN signalling (Jak-Stat) pathway via expression of an eGFP reporter gene under the control of an IFN-stimulated response element (ISRE) containing MxA promoter.; format: functional; set-up: scale not given: direction of the effect not stated beside the values; details: 30 µM
# [8] = target: T5, Tyrosyl-tRNA synthetase, putative (Trypanosoma cruzi (strain CL Brener)) (UniProt Q4DSP6); assay: Trypanosoma cruzi tyrosyl tRNA synthetase (TcYRS) _High Tyrosine SOP; format: functional; set-up: scale not given: in the data most compounds retested in dose-response had high values; details: 30 µM
# T5 sequence (whole entry): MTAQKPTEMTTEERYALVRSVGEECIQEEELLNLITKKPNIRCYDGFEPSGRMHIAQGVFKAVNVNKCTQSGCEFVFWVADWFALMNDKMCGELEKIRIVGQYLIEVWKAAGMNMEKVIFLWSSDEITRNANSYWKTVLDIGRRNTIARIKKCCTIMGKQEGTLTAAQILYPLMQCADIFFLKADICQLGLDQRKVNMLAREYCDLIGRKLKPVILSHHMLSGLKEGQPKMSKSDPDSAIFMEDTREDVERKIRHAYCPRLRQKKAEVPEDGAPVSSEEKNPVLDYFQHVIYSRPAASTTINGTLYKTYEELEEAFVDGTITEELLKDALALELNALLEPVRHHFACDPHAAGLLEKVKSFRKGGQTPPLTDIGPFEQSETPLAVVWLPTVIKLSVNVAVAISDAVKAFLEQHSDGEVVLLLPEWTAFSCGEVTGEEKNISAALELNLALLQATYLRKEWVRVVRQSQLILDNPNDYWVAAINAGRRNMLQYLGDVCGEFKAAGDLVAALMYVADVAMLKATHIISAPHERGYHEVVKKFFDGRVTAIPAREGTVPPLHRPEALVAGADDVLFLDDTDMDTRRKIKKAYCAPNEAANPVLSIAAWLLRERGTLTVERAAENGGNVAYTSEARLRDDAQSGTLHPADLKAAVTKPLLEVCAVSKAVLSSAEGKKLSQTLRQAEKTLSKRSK
# [9] = target: T5, Tyrosyl-tRNA synthetase, putative (Trypanosoma cruzi (strain CL Brener)); assay: Trypanosoma cruzi tyrosyl tRNA synthetase (TcYRS) SOP; format: functional; set-up: scale not given: direction of the effect not stated beside the values; details: 30 µM
# [10] = target: Chromo domain-containing protein 1 (Saccharomyces cerevisiae (strain ATCC 204508 / S288c) (Baker's yeast)) (UniProt P32657); assay: ScCHD-1 Enzyme Inhibition Assay; format: functional; set-up: scale not given: in the data most compounds retested in dose-response had high values; details: 30 µM
# Sequence of Chromo domain-containing protein 1 (Saccharomyces cerevisiae (strain ATCC 204508 / S288c) (Baker's yeast)) (P32657 whole entry, the tested form may be a part): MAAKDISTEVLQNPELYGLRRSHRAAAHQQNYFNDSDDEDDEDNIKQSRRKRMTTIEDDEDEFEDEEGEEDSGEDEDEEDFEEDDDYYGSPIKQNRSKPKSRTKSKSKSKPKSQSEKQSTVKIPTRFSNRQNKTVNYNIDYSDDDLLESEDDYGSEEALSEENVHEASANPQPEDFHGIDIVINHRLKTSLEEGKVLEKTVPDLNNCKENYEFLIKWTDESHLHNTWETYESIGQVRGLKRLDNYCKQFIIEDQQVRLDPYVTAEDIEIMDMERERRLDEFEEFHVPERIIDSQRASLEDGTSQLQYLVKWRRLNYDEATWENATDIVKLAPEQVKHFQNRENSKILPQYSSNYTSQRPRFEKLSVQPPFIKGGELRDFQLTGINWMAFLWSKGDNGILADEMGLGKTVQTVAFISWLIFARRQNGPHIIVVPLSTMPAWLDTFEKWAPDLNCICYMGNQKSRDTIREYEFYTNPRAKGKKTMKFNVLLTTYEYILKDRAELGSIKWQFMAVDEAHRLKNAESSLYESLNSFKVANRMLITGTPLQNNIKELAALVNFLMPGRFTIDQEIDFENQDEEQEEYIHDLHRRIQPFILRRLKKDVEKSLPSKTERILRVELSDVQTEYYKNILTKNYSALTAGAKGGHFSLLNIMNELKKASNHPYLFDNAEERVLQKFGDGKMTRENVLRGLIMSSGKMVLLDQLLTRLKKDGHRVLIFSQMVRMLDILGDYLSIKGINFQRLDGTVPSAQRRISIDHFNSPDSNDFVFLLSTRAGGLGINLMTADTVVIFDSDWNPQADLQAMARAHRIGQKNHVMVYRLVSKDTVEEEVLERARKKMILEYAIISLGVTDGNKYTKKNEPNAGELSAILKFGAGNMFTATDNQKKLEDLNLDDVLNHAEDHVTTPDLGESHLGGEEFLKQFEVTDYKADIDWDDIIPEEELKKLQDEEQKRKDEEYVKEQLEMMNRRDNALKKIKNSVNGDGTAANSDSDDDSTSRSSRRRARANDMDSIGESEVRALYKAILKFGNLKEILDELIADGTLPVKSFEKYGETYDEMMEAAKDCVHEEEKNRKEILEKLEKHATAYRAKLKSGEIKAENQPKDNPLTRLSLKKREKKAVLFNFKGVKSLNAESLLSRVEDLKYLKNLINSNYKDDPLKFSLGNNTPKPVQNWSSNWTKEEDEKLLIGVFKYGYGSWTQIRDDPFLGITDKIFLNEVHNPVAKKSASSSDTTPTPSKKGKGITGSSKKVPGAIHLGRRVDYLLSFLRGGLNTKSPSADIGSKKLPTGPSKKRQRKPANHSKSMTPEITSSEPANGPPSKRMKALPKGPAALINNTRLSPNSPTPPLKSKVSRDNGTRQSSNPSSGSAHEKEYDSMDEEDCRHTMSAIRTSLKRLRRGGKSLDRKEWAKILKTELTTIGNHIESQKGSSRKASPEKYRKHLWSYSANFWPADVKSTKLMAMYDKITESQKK
smiles,measurement,setting,value
FC1(F)CCN(Cc2cccnc2)CC12CCN(c1ccccc1)C2 (centres undefined),PXC50,"[1]; BOTTOM -4.019199092, HILLSLOPE 0.87851595, MAX_EFFECT 63.88888889, TOP 104.3685566",4.25
same,PXC50,"[1]; BOTTOM -4.110370477, HILLSLOPE 0.854311737, MAX_EFFECT 59.79202773, TOP 100.0",4.27
same,PXC50,"[1]; BOTTOM -6.339797733, HILLSLOPE 0.853335904, MAX_EFFECT 59.06040268, TOP 100.0",4.22
same,PXC50,[1]; MAX_EFFECT 7.101727447,< 4
same,PXC50,[1]; MAX_EFFECT 13.23763955,< 4
O=C(c1ccc2[nH]ccc2c1)N1CCn2cnc(COCC3CC3)c2C1,PXC50,"[1]; BOTTOM 5.122464756, HILLSLOPE 1.784249951, MAX_EFFECT 79.5379538, TOP 100.0",4.27
same,PXC50,"[1]; BOTTOM 5.453463465, HILLSLOPE 1.390916791, MAX_EFFECT 57.24637681, TOP 100.0",4.07
same,PXC50,[1]; MAX_EFFECT 37.27598566,< 4
same,Percent Effect,[2],1.11%
same,Percent Effect,[3],7.79%
same,Percent Effect,[4],5.2%
same,Percent Effect,[5],-2.14%
same,Percent Effect,Trypanosoma cruzi,-2.66%
same,Percent Effect,[6],13.6%
same,Percent Effect,[7],17.4%
same,Percent Effect,Homo sapiens,5.61%
same,Percent Effect,[8],26.5%
same,Percent Effect,[9],37.2%
same,Percent Effect,[10],-6.46%
CC(C)C[C@H](N)COc1cccc(F)c1Oc1ccc(Cl)cc1,PXC50,"[1]; BOTTOM 2.189725924, HILLSLOPE 1.340429131, MAX_EFFECT 78.50287908, TOP 100.0",4.39
same,PXC50,"[1]; BOTTOM 6.665693755, HILLSLOPE 1.000390525, MAX_EFFECT 63.08724832, TOP 89.83359252",4.34
same,PXC50,"[1]; BOTTOM 8.555350196, HILLSLOPE 1.300138335, MAX_EFFECT 82.32235702, TOP 100.0",4.4
same,PXC50,"[1]; BOTTOM 9.084234051, HILLSLOPE 1.282962904, MAX_EFFECT 79.16666667, TOP 100.0",4.36
same,PXC50,"[1]; BOTTOM -2.40342641, HILLSLOPE 1.582156808, MAX_EFFECT 66.8261563, TOP 100.0",4.18

# Reference: ChEMBL document CHEMBL3988442, “University of Dundee, Small-Polar-MMV Screening Library” (2021)
